Experimental findings from PubChem BioAssay (NCI) are described below.

Each structure is given as a SMILES string. Compounds without any hit were thinned out: in the full panel of roughly 79,000, 15% have a hit. A number with no mark means an inactive call. Active and inactive are the calls of the source. No stated cut-off is given here; in the data, active means growth inhibition above about 70%; inactive means the rest.

The test in a line: NCI Yeast Anticancer Drug Screen. Data for the sgs1 strain (AID 173).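 Further: 0% = growth of vehicle-only control cultures.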 The following applies: S. cerevisiae sgs1 mutant, stronger effect = higher value. Here is the method:
Growth inhibition of yeast strains with defined genetic alterations is measured as a screen for potential anti-cancer activity. Selected strains with alterations in DNA damage repair or cell cycle control were exposed to compounds and growth inhibition was measured relative to vehicle treated controls. The strain used in this assay is sgs1

In the case of `CCN1CCC(O)(c2ccc(Oc3ccc(Cl)cc3)cc2)C(C(=O)c2ccc(Oc3ccc(Cl)cc3)cc2)C1` (stereo not given), the growth inhibition was -27% (at 1.2 µM); 63% (at 3.7 µM); 20% (at 11.0 µM); 11% (at 33.0 µM); 33% (at 100.0 µM).
For `COc1cc(C2C3=C(COC3=O)Oc3cc4c(cc32)OCO4)cc(OC)c1O` (stereo not given) the same measures were 13%, 10%, 22%, 26% and 28%.
For the compound `CC1C(c2ccccc2)SC(=N)N1C` (stereo not given), the growth inhibition is -1% (at 1.2 µM); 0% (at 3.7 µM); 1% (at 11.0 µM); 1% (at 33.0 µM); 0% (at 100.0 µM).
Take `Clc1nc(Cl)nc(Nc2cccc3ccccc23)n1`: the growth inhibition by setting is: (at 1.2 µM) 31%; (at 3.7 µM) 47%; (at 11.0 µM) 77% (active); (at 33.0 µM) 96% (active); (at 100.0 µM) 98% (active).
With `CC1(C)CC(=O)C(C(=O)Nc2cccs2)=C(O)C1`, the growth inhibition is, setting by setting: (at 1.2 µM) 8%; (at 3.7 µM) 23%; (at 11.0 µM) 38%; (at 33.0 µM) 88% (active); (at 100.0 µM) 99% (active).
For `CN(C)N=Nc1ccc(N(C)C)cc1`, the growth inhibition (at 1.2 µM) is 0%; the growth inhibition (at 3.7 µM) is 4%; the growth inhibition (at 11.0 µM) was 6%; the growth inhibition (at 33.0 µM) is 15%; the growth inhibition (at 100.0 µM) was 28%.
For `CN(C)CCNC(=Cc1ccc2ccccc2[n+]1C)NCCN(C)C` the same measures were 0%, 0%, 0%, 0% and 1%.
The like results for `O=C(Cc1ccccc1)NNc1nc(NNC(=O)c2ccncc2)nc(Nc2ccc([N+](=O)[O-])cc2)n1` were, in that order, 10%, 32%, 63%, 69% and 64%.
